Results filed as inconclusive are left out. The source made the active and inactive calls. The call rests on the fitted dose curve; in most records, active means well fitted cell-killing curve with a large enough effect; inconclusive means small, poorly fitted or top-dose-only effect; inactive means no such curve, though single readings can be large or run the other way.
Experiment: qHTS of pediatric cancer cell lines to identify multiple opportunities for drug repurposing: Primary screen for A673 cells (AID 1347092); further: nearly all actives have a fitted effect of over 45% in size
Conditions: A673 Ewing sarcoma viability, CellTiter-Glo ATP luminescence, 48 h; series mostly up to 46 µM
Procedure, shortened: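 Cell viability of A673 measured by CellTiter-Glo ATP luminescence after 48 hours compound exposure. Dilution series spanned 0.78 nM to 46 µM (MIPE, 11-point) or 0.59 nM to 46 µM (NPC, 8-point); bortezomib 2.3 uM positive control.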
Potency means the concentration at half of the fitted maximal effect.

Row | Compound | Potency
1 | C[C@H]1[C@@H](OC(=O)CCC(=O)O)O[C@@H]2O[C@@]3(C)CC[C@@H]4[C@H](C)CC[C@@H]1[C@@]24OO3 | 5900 nM (active)
2 | OC[C@@H](O)[C@@H](O)[C@H](O)[C@@H](O)CO | inactive
3 | CCS(=O)(=O)Nc1ccc2[nH]c(O)c(C(=Nc3ccc(CN4CCCCC4)cc3)c3ccccc3)c2c1 | 590 nM (active)
4 | c1coc(CNc2ncnc3nc[nH]c23)c1 | inactive

Experiment: qHTS of pediatric cancer cell lines to identify multiple opportunities for drug repurposing: Primary screen for SK-N-MC cells (AID 1347093)
Conditions: SK-N-MC viability, CellTiter-Glo luminescence, 48 h; series mostly up to 46 µM
Procedure, shortened: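 Metabolically active cells were quantified by ATP-dependent luminescence (CellTiter-Glo, 15 min at room temperature) following 48 h treatment. Cells had been plated at 500-1,000 per well and settled for 5 h beforehand.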

Row | Compound | Potency
5 | Cc1cc(C(=O)NOCCO)c(Nc2ccc(I)cc2F)n(C)c1=O | 662 nM (active)
6 | O=C(Nc1nnc(-c2ccco2)o1)c1cc(-c2ccccc2)nc2ccccc12 | 11800 nM (active)
7 | OCC(O)C(O)C(O)CO (centres undefined) | inactive
8 | C[C@H]1[C@@H](OC(=O)CCC(=O)O)O[C@@H]2O[C@@]3(C)CC[C@@H]4[C@H](C)CC[C@@H]1[C@@]24OO3 | 935 nM (active)
9 | Cc1cnc(Nc2ccc(CN3CCOCC3)cc2)nc1Nc1cccc(S(=O)(=O)NC(C)(C)C)c1 | 833 nM (active)
10 | OC[C@@H](O)[C@@H](O)[C@H](O)[C@@H](O)CO | inactive
11 | C[C@H](NC(=O)C(C#N)=Cc1cccc(Br)n1)c1ccccc1 | 11800 nM (active)
12 | COC(=O)[C@@H]1[C@H]2C[C@@H]3c4[nH]c5ccccc5c4CCN3C[C@@H]2CC[C@@H]1O | 2960 nM (active)
13 | CC(C)C[C@H](NC(=O)[C@@H](NC(=O)c1cccc(-c2ccccc2)n1)[C@@H](C)O)B(O)O | 23.5 nM (active)
14 | CCS(=O)(=O)Nc1ccc2[nH]c(O)c(C(=Nc3ccc(CN4CCCCC4)cc3)c3ccccc3)c2c1 | 118 nM (active)
